Source: PubChem BioAssay (Tox21)
Records with an inconclusive call do not appear. Activity calls are given as the source filed them. Unless noted, calls come from the whole dose curve.

Key:
[1] = Nuclear factor erythroid 2-related factor 2/antioxidant responsive element (Nrf2/ARE) small molecule agonists: qHTS cell viability counter screen in human keratinocytes (AID 1919968; active = well fitted cell-killing curve with a large enough effect in the repeat runs; note: nearly all actives have a fitted effect of over 55% in size)
In short: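 HaCaT ARE reporter line, 1,500 cells/well; 5 h settle, 37 C/5% CO2; cpd in DMSO pinned; 23 h exposure; CellTiter-Fluor, 1 h; fluorescence.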

[2] = Nuclear factor erythroid 2-related factor 2/antioxidant responsive element (Nrf2/ARE) small molecule agonists: luciferase reporter gene qHTS assay in human keratinocytes (AID 1919969); note: nearly all actives have a fitted effect of over 35% in size
[3] = molecular target: Gonadotropin-releasing hormone receptor (Homo sapiens) (UniProt P30968); test: Human gonadotropin-releasing hormone receptor (GnRHR) small molecule agonists, calcium flux assay in GnRHR-HEK293 cells (AID 1920063); note: nearly all actives have a fitted effect of over 35% in size
In short: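 GnRHR-HEK293, 1500 cells/well, 18 h 37 C/5% CO2; Ca dye 1 h 37 C; cpd pinned (DMSO), agonist mode; kinetic FL 480/540, 3 min, 1 s reads; 15 conc, n=3.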

[4] = G protein-coupled receptor (GPCR) small molecule agonists, calcium flux assay: HEK293 wild type cell line counter screen (AID 1920065)
In short: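 Kinetic fluorescence at Ex/Em 480/540, recorded every second over 3 min, served as the read-out after compound addition. Each compound was tested at 15 concentrations in triplicate on cells pre-loaded with calcium dye for 1 h.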

[5] = p53 small molecule agonists, cell-based qHTS assay with human liver microsomes (AID 1963577);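 note: p53 response element beta-lactamase reporter cells with liver microsomes plus NADPH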
In short: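 Reporter activation was measured by LiveBLAzer fluorescence intensity in p53RE-bla cells, which had been exposed to compounds for 16 h at 37 C alongside 0.5 mg/mL human liver microsomes and 0.5 mg/mL NADPH (final concentrations).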

[6] = p53 small molecule agonists, cell-based qHTS assay with rat liver microsomes (AID 1963578)
In short: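 Compound in DMSO added to p53RE-bla cells 5 h post-plating; rat microsomes/NADPH 0.5 mg/mL final; 16 h, 37 C; LiveBLAzer 2 h RT.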

[7] = p53 small molecule agonists, cell-based qHTS assay with human liver microsomes: qHTS cell viability counter screen (AID 1963579); note: nearly all actives have a fitted effect of over 45% in size
In short: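 HLM-supplemented (0.5 mg/mL final) and NADPH-supplemented (0.5 mg/mL final) p53RE-bla cultures, 4,000 cells per well, were dosed with compounds in DMSO for 16 h at 37 C; luminescent ATP detection (CellTiter-Glo, 30 min, room temperature) quantified surviving cells.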

[8] = p53 small molecule agonists, cell-based qHTS assay with rat liver microsomes: qHTS cell viability counter screen (AID 1963580); note: nearly all actives have a fitted effect of over 45% in size
In short: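 p53RE-bla HCT-116 cells were exposed 16 h at 37 C to compounds with rat liver microsomes (0.5 mg/mL) and NADPH (0.5 mg/mL). Viability was measured in the same wells as ATP content by CellTiter-Glo luminescence.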

[9] = p53 small molecule agonists, cell-based qHTS assay: qHTS cell viability counter screen (AID 1963581); note: nearly all actives have a fitted effect of over 45% in size
In short: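 HCT-116 p53RE-bla cells, 4,000/well, plated 5 h before compound pin transfer; 16 h at 37 C; bla substrate 2 h RT; then CellTiter-Glo, 30 min RT, luminescence.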

[10] = p53 small molecule agonists, cell-based qHTS assay (AID 1963582; active = well fitted activation curve with a large enough effect in the signal ratio in the repeat runs, not every such curve was filed as active; the % refers to the signal ratio)
In short: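 Reporter line: p53RE-bla. Pre-incubation 5 h, 37 C, 5% CO2; compound (DMSO, pin tool) 16 h, 37 C; B/G FRET substrate 2 h RT; fluorescence intensity read.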

[11] = molecular target: 5-hydroxytryptamine receptor 2A (Homo sapiens) (UniProt P28223); test: 5-hydroxytryptamine receptor 2A (HTR2A) small molecule agonists, cell-based qHTS assay (AID 1963587); note: nearly all actives have a fitted effect of over 30% in size
In short: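 CHO cells stably expressing human HTR2A, plated 18 h, loaded with calcium dye 1 h at 37 C. Agonist mode: compounds added and intracellular calcium fluorescence recorded kinetically for 2 min at 1 sec intervals.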

[12] = molecular target: Muscarinic acetylcholine receptor M1 (Homo sapiens) (UniProt P11229); test: Cholinergic receptor muscarinic 1 (CHRM1) small molecule antagonists, cell-based qHTS assay (AID 1963588); note: nearly all actives have a fitted effect of over 40% in size
In short: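 CHRM1-CHO calcium-flux assay, antagonist mode. Cells were seeded 18 h, dye-loaded 1 h at 37 C and given compound for 5 min at RT, then acetylcholine was added at 50nM. FDSS fluorescence was read 3 min; 15 concentrations, three runs.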

[13] = cAMP Responsive Elements (CRE) small molecule antagonists, cell-based qHTS assay (AID 1963591; active = well fitted inhibition curve with a large enough effect in the signal ratio in the repeat runs, not every such curve was filed as active; the % refers to the signal ratio)
In short: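 Beta-lactamase reporter read by FRET substrate (LiveBLAzer B/G) after 2 h at room temperature. CRE-bla HEK293T cells had received compound plus 0.25 uM (final) NKH477 for 3 h at 37 °C.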

[14] = molecular target: Beta-2 adrenergic receptor (Homo sapiens) (UniProt P07550); test: Adrenergic beta2 receptor (ADRB2) small molecule antagonists, cell-based qHTS assay (AID 1963592); note: series mostly up to about 92 µM; nearly all actives have a fitted effect of over 50% in size
In short: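 Cells (CHO, stable ADRB2 overexpression) incubated 18-20hr at 37C; compounds added from DMSO; agonist mix (1nM isoproterenol, 100uM IBMX, 25uM Ro-20-1724) added; 0.5hr RT; d2-cAMP and anti-cAMP-cryptate added; 1hr RT; 665/615 nm read.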

[15] = molecular target: Beta-2 adrenergic receptor (Homo sapiens) (UniProt P07550); test: Adrenergic beta2 receptor (ADRB2) small molecule agonists, cell-based qHTS assay (AID 1963593);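 note: CHO cells stably overexpressing human ADRB2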
In short: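 CHO cells stably over-expressing ADRB2 were plated overnight at 37C, then dosed with compounds plus a stimulation mix containing 100uM IBMX and 25uM Ro-20-1724 for 0.5hr at room temperature. cAMP was measured by HTRF competition, 1hr.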

[16] = molecular target: D(2) dopamine receptor (Homo sapiens) (UniProt P14416); test: Dopamine D2 receptor (DRD2) small molecule agonists, cell-based qHTS assay (AID 1963594); note: nearly all actives have a fitted effect of over 35% in size
In short: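 HEK293 cells stably expressing human DRD2, pre-treated with PDE inhibitor Ro20-1724 (0.1 mM final) and compound 10 min at room temperature, then stimulated with NKH477 (200nM […]) for 30 min. cAMP read by HTRF (665/620 nm).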

[17] = molecular target: D(2) dopamine receptor (Homo sapiens) (UniProt P14416); test: Dopamine D2 receptor (DRD2) small molecule antagonists, cell-based qHTS assay (AID 1963595; active = well fitted inhibition curve with a large enough effect in the signal ratio in the repeat runs, with a control signal flat; the % refers to the signal ratio)
In short: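 HEK293 cells stably expressing DRD2, preincubated with 0.1 mM Ro20-1724 and compounds 10 min, were stimulated with 200 nM NKH477 plus 12 nM quinpirole for 30 min at room temperature; cAMP measured by HTRF (665/620 nm).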

[18] = molecular target: 5-hydroxytryptamine receptor 2A (Homo sapiens) (UniProt P28223); test: 5-hydroxytryptamine receptor 2A (HTR2A) small molecule antagonists, cell-based qHTS assay (AID 1963586); note: nearly all actives have a fitted effect of over 45% in size
In short: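 Antagonist-mode intracellular calcium assay: DOI (4 nM) added after 5 min compound pre-incubation at room temperature to dye-loaded HTR2A-CHO cells. Fluorescence followed for 3 min, sampled every second.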

[19] = molecular target: Muscarinic acetylcholine receptor M1 (Homo sapiens) (UniProt P11229); test: Cholinergic receptor muscarinic 1 (CHRM1) small molecule agonists, cell-based qHTS assay (AID 1963589); note: nearly all actives have a fitted effect of over 35% in size
In short: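 Human M1 in stable CHO line; 18 h plating, 1 h dye load 37 C; cpd added (agonist mode); Ca2+ fluorescence kinetic read, 1 s intervals; 15 conc, 3 runs.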

[20] = cAMP Responsive Elements (CRE) small molecule agonists, cell-based qHTS assay (AID 1963590)
In short: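 HEK 293T CRE-bla, 2,000 cells/well, 18 h preincubation 37 C/5% CO2; cpds (DMSO) pinned, 3 h; LiveBLAzer B/G FRET substrate, 2 h RT.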

Measured: Potency

Beta-2 adrenergic receptor (Homo sapiens), sequence (P07550 whole entry, looked up): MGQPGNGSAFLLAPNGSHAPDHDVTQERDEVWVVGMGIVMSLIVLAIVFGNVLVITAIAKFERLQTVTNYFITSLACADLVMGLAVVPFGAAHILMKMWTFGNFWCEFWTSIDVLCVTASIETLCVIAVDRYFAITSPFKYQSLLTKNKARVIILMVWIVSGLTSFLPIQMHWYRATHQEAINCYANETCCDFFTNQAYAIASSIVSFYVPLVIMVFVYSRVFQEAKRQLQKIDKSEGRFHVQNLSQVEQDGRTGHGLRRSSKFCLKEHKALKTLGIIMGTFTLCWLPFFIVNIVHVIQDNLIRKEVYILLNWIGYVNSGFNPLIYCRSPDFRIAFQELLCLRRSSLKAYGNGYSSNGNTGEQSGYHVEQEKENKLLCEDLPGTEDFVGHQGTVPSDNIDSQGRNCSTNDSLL
Gonadotropin-releasing hormone receptor (Homo sapiens), sequence (P30968 whole entry, looked up): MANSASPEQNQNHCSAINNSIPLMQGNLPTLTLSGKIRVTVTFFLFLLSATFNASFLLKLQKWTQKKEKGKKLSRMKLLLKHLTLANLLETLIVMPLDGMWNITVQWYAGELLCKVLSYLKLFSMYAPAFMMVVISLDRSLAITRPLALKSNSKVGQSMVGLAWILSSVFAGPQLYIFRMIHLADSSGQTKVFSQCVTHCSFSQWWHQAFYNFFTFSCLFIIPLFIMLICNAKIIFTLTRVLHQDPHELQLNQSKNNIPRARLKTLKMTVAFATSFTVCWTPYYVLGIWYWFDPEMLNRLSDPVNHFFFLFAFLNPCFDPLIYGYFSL
5-hydroxytryptamine receptor 2A (Homo sapiens), sequence (P28223 whole entry, looked up): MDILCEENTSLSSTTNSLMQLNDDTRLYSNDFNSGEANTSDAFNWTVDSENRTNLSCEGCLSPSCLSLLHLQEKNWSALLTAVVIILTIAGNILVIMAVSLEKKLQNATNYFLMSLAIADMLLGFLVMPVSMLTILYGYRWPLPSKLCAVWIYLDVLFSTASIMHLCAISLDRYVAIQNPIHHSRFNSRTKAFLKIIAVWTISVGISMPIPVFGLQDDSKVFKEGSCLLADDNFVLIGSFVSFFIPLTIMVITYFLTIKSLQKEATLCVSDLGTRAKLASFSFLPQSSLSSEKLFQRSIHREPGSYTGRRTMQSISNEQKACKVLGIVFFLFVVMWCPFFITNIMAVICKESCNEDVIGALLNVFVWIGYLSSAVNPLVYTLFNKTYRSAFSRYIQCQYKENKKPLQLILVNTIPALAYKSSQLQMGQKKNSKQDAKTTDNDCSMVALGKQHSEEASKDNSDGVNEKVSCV
D(2) dopamine receptor (Homo sapiens), sequence (P14416 whole entry, looked up): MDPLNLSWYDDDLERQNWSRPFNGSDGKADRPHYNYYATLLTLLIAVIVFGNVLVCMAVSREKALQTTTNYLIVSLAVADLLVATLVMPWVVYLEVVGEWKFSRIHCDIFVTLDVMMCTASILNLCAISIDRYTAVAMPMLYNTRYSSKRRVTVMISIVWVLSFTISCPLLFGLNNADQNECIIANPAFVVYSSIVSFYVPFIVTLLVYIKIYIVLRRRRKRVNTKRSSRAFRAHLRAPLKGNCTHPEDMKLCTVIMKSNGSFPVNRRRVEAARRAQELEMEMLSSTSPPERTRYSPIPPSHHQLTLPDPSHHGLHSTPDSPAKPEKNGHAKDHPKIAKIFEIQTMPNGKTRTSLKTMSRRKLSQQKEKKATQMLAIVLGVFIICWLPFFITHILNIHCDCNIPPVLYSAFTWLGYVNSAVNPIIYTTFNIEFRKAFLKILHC
Muscarinic acetylcholine receptor M1 (Homo sapiens), sequence (P11229 whole entry, looked up): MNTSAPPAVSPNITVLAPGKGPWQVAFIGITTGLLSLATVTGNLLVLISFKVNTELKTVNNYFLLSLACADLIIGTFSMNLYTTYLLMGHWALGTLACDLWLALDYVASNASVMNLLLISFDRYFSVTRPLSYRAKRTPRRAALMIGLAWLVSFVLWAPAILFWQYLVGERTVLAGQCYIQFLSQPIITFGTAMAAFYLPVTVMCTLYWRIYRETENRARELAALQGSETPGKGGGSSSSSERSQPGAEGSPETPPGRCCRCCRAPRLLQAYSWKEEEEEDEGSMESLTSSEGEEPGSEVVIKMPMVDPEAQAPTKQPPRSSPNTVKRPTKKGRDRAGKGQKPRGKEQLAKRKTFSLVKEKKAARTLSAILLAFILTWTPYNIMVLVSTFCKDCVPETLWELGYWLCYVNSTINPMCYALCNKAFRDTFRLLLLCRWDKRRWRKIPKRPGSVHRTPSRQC

CCCC/C=C\CCCCCCCCCC=O
not listed: [18] | [19] | [20]
inactive: all other assays above

COC(OC)OC
not listed: [15] | [20]
inactive: all other assays above

CN(C(=O)c1c(O)c2ccccc2n(C)c1=O)c1ccccc1
not listed: [11] | [19]
inactive: all other assays above

CC(O)Cn1cnc2c1c(=O)n(C)c(=O)n2C (configuration not stated)
not listed: [13] | [14] | [17]
inactive: all other assays above

COC(=O)c1sccc1S(N)(=O)=O
not listed: [15]
inactive: all other assays above

CCOc1ccc(N)c([N+](=O)[O-])c1
not listed: [14]
inactive: all other assays above

CC(C)CC=O
not listed: [15]
inactive: all other assays above
